# Compound activity deposited in PubChem by Broad Institute.
# ERp5 inh – blocks human ERp5 reductase activity on insulin | Q15084 | ERp5 insulin aggregation, absorbance 650 nm, 90 min | inhibition, % at 9.99 µM | 350,000 compounds, 0.05% hits | AID 651711;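 active = mean replicate inhibition above about 25%, with every replicate also reaching it, limit read from the data, passing the limit was not always enough; inconclusive = only one of those two criteria met; inactive = neither criterion met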
# Target sequence (Q15084 whole entry, looked up): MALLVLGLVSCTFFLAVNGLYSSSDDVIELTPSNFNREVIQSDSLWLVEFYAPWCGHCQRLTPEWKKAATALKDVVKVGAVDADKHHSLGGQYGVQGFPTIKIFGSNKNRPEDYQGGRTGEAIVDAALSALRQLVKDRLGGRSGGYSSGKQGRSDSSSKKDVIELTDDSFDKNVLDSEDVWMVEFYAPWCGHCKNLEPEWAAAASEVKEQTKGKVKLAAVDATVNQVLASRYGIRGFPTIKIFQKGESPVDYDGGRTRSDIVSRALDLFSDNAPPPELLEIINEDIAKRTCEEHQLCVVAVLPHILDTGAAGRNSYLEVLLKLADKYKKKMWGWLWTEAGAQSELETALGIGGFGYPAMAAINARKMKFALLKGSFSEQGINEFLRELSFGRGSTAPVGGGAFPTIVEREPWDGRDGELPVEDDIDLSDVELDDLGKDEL
# PvdQ inh – P. aeruginosa PvdQ acylase inhibition; purified PvdQ acylase, fluorescence plate reader; inhibition, % at 10 µM; 340,000 compounds, 0.063% hits; AID 488965; in the data active = inhibition above about 30%, passing the limit was not always enough; inconclusive = no clear call, values can overlap the other calls
# Vif inh – blocks HIV Vif function; HEK293T cells, Vif self-association by quenched fluorescence, imaging, 24 h; 340,000 compounds, 0.35% hits; AID 602346; inhibition, % at 7.49 µM; in the data active = inhibition above about 50%, passing the limit was not always enough; inconclusive = no clear call, values can overlap the other calls; inactive = below about 31%
# PDI turbidity – inhibitors of human protein disulfide isomerase; 350,000 compounds, 0.052% hits; inhibition, % at 10 µM; P07237; AID 588391; PDI insulin aggregation turbidity, A650, 90 min;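 active = mean inhibition across replicates of 30% or more, whatever share of single replicates reach that level; inconclusive = mean inhibition below 30% while every single replicate reaches 30%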
# AI-2 QS mod – modulates the Vibrio harveyi AI-2 quorum sensing system; 300,000 compounds, 0.4% hits; activity change, % at 7.5 µM; Vibrio harveyi JMH597 AI-2 luminescence/OD600 ratio, 9 h; hits give low values; strain lacks LuxN and CqsS sensors; 0 = neutral-control median; in the data active = activity change below about -75%, passing the limit was not always enough; inconclusive = no clear call, values can overlap the other calls;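 note: luminescence divided by OD600 gain over 9 h not by final OD600 alone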
# JMH597 growth – retest Vibrio harveyi JMH597 growth inhibition; shares compounds with AI-2 QS mod; OD600 absorbance, 9 h; lacks LuxN and CqsS sensors; growth inhibition, % at 7.5 µM; 750 compounds, 1% hits; AID 2726;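 active = every replicate shows growth inhibition above 50%; inconclusive = at least half, but not all, replicates pass that cutoff; inactive = fewer than half of replicates pass it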
# BB721 const-QS lum – retest counter-screen: luminescence loss in constitutive-on quorum sensing strain BB721; shares compounds with AI-2 QS mod; Vibrio harveyi BB721 luminescence, 9 h; inhibition, % at 7.5 µM; 750 compounds, 95% hits; AID 2727;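 active = inhibition above about 80% in every replicate, not just on average, limit read from the data; inconclusive = at least half of replicates past the limit, but not all; inactive = fewer than half of replicates past the limit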
# BB721 growth rt – retest Vibrio harveyi BB721 growth inhibition | 750 compounds, 3% hits | AID 2728 | shares compounds with AI-2 QS mod | OD600 absorbance, 9 h | growth inhibition, % at 7.5 µM;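 active = every replicate shows growth inhibition above 50%; inconclusive = at least half but not all replicates above 50% inhibition; inactive = under half of replicates above 50% inhibition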
# AI-2 QS JMH597 – Vibrio harveyi AI-2 signaling luminescence modulation – JMH597 strain, confirmation; shares compounds with AI-2 QS mod; Vibrio harveyi JMH597 AI-2 quorum sensing luminescence, 9 h; luxN and CqsS knockout, AI-2 only; inhibition, % at 7.5 µM; 750 compounds, 97% hits; AID 2736;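 active = every replicate shows more than 75% inhibition of signal versus neutral control wells; inconclusive = half to three quarters of replicates exceed 75% inhibition; inactive = fewer than half of replicates exceed 75% inhibition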
# A number is an active result; i = inactive; ? = inconclusive; nt = no result shown. Shown are actives, neighbours in structure and some others; about 0.64% of the full set was active somewhere.
SMILES,ERp5 inh,PvdQ inh,Vif inh,PDI turbidity,AI-2 QS mod,JMH597 growth,BB721 const-QS lum,BB721 growth rt,AI-2 QS JMH597
CCCNC(=O)Nc1ccc2c(c1)C(=O)N(C)C[C@H](OC)[C@H](C)CN(CCC)[C@H](C)CO2,i,nt,nt,nt,nt,nt,nt,nt,nt
Cc1ccc(O)c(CNc2ccc(S(=O)(=O)Nc3nccs3)cc2)c1,i,i,i,i,-89.1,i,93.3,i,95.3
COCC#Cc1cnc2c(c1)C(=O)N([C@@H](C)CO)C[C@H](C)[C@@H](CN(C)C(=O)C1CC1)O2,i,nt,nt,nt,nt,nt,nt,nt,nt
CO/N=C\CC(=O)Nc1ccc(Oc2ccccc2)cc1,i,i,i,i,-80,i,84,i,91
O=C(NNC(=S)NC(=O)c1ccccc1)c1ccc([N+](=O)[O-])cc1,i,i,i,i,?,nt,nt,nt,nt
Cc1sc2ncnc(OCC(=O)c3ccc(S(=O)(=O)N4CCCC4)cc3)c2c1C,nt,i,i,i,-90,?,98,69,99
O=C(/C=C/c1ccccc1)NNc1ccc(Cl)cc1,i,i,i,i,-97,i,100,?,100
O=C(COC(=O)c1ccc(Br)o1)Nc1ccc(S(=O)(=O)N2CCCC2)cc1,nt,i,i,i,-94.4,i,99.4,i,99.5
Cc1ccc(OCC(=O)O/N=C(\N)c2cccnc2)cc1,i,i,i,i,-84.1,i,92.0,i,94.7
O=C(NNC(=O)C1CCN(S(=O)(=O)c2ccc(Cl)cc2)CC1)c1ccc(Cl)cc1,nt,i,nt,i,i,nt,nt,nt,nt
O=C(NNS(=O)(=O)c1ccc(Cl)cc1)c1ccc(S(=O)(=O)N2CCCCC2)cc1,i,i,i,i,-97.3,i,99.8,i,99.8
O=C(Nc1ccc(S(=O)(=O)N2CCOCC2)cc1)c1ccco1,nt,i,i,i,i,nt,nt,nt,nt
COc1ccc(/C=C/C(=O)NC(=S)NNC(=O)c2cccnc2)cc1,nt,i,i,i,i,nt,nt,nt,nt
COc1ccc(NC(=O)N(C)C[C@@H]2Oc3c(NC(=O)c4ccc(-c5nccs5)cc4)cccc3C(=O)N([C@@H](C)CO)C[C@@H]2C)cc1,i,nt,nt,nt,nt,nt,nt,nt,nt
C[C@H]1c2cccc(O)c2C(O)=C2C(=O)C3(O)C(O)=C(C(N)=O)C(=O)[C@@H](N(C)C)[C@@H]3[C@@H](O)[C@@H]21 (stereo not given in full),i,i,i,i,nt,nt,nt,nt,nt
Cc1ccc(OCC(=O)Nc2ccc(S(=O)(=O)N3CCCC3)cc2)cc1,i,i,i,i,?,i,92.2,i,98.6
Cn1c(SCC(=O)NC2CCCCC2)nnc1-c1ccccc1F,i,i,i,i,i,nt,nt,nt,nt
O=C(CN1C(=O)COc2ccccc21)NCCN1CCOCC1,i,i,i,i,i,nt,nt,nt,nt
COc1ccc2c3c([nH]c2c1)[C@@H](CO)N(C(=O)CN(C)C)CC31CCN(CC2CCCC2)CC1,i,nt,nt,nt,nt,nt,nt,nt,nt
CC(C)Cc1ccc(S(=O)(=O)Nc2ccccn2)cc1,i,i,i,i,-93,i,98,i,100
Cn1c(Cc2ccccc2)nnc1SCc1cc(=O)n2ccsc2n1,i,i,i,i,i,nt,nt,nt,nt
Cc1ccc(CCC(=O)Nc2ccc([N+](=O)[O-])cc2)o1,i,i,i,i,-91.3,i,97.0,i,97.8
Cc1ccc(C(=O)NCCc2ccc(S(=O)(=O)N3CCCC3)cc2)cc1,i,i,i,i,-79.3,i,93.4,i,95.8
O=C(CCc1ccccc1)Nc1ccc(S(=O)(=O)Nc2nccs2)cc1,i,i,i,i,-84.7,i,89.2,i,93.3
Cc1ncoc1C(=O)N1CCCC(C(=O)c2cccc(OC(C)C)c2)C1 (stereo not given),i,i,i,i,i,nt,nt,nt,nt
O=c1[nH]c(=O)n(Cc2ccc(Oc3ccccc3)cc2)cc1Br,i,i,i,i,-86,i,93,i,95
O=C(COC(=O)C1CC1)Nc1ccc(Oc2ccccc2)cc1,nt,i,i,i,-82,i,89,i,94
CC(=O)Nc1ccc(S(=O)(=O)Nc2nccs2)cc1,i,i,i,i,i,nt,nt,nt,nt
